# Compound activity deposited in PubChem by The Scripps Research Institute Molecular Screening Center.
# PAFAH1B2 inh – PAFAH1B2 (human) inhibition; P68402; recombinant PAFAH1B2, FP-rhodamine activity probe, fluorescence polarization; inhibition, % at 3.39 µM; actives 1.2% (n = 340,000); AID 492953;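 active means inhibition above the mean of all tested compounds plus 3 SD, cut at about 24% in these data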;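 further: 0% = enzyme with DMSO and 100% = wells lacking PAFAH1B2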
# PME-1 inh – blocks human protein phosphatase methylesterase 1. Q9Y570. recombinant PME-1, FP-Rh probe fluorescence polarization. inhibition, % at 5.9 µM. actives 0.53% (n = 320,000);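 active means inhibition above the campaign mean of all compounds plus 3 SD, cut at about 26% in these data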;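 further: competitive labeling of PME-1 active site by serine hydrolase directed probe; 0% = PME-1 with DMSO and 100% = wells lacking PME-1 enzyme; inhibitors block probe labeling so polarization falls and inhibition rises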
# PAFAH2 FP inh – PAFAH2 (human) inhibition; actives 0.99% (n = 340,000); Q99487; recombinant PAFAH2, FP-rhodamine activity probe, fluorescence polarization; inhibition, % at 3.39 µM; AID 492956;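 active means inhibition above the mean over all tested compounds plus 3 SD, cut at about 30% in these data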;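 further: inhibitors block probe labeling of enzyme so polarization drops; 0% = enzyme with DMSO and 100% = wells lacking PAFAH2 protein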
# Fam108B inh – blocks mouse Fam108B hydrolase in RBBP9 counter-screen | recombinant Fam108B, FP-Rh probe fluorescence polarization | inhibition, % at 9.51 µM | actives 0.33% (n = 300,000);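 active means inhibition above the screen mean inhibition plus 3 SD, computed separately per campaign, cut at about 18% in these data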;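 further: inhibitors lower polarization as less probe binds the enzyme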
# PAFAH1B3 inh – blocks human PAF acetylhydrolase 1B catalytic subunit 3 | actives 0.28% (n = 340,000) | Q15102 | recombinant PAFAH1B3, FP-rhodamine probe, fluorescence polarization | inhibition, % at 3.39 µM;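 active means inhibition above the screen-wide average of all tested compounds plus 3 SD, cut at about 25% in these data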;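 further: 0% = enzyme with DMSO only and 100% = wells lacking PAFAH1B3 protein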
# Target sequence (Q15102 whole entry, looked up): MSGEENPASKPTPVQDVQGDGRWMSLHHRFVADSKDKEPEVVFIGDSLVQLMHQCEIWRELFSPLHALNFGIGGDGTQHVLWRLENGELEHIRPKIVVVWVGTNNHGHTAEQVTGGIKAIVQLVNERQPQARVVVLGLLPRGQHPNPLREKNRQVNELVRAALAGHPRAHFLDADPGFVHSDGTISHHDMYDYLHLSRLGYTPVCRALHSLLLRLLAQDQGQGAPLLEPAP
# pPAFAH inh – pPAFAH (human) enzyme inhibition; recombinant pPAFAH, FP-rhodamine probe fluorescence polarization; inhibition, % at 3.39 µM; actives 1.5% (n = 330,000);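 active means inhibition above the mean inhibition across the screen plus 3 SD, cut at about 25% in these data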;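 further: inhibitors block binding of the rhodamine activity-based probe so polarization drops; 0% = enzyme with DMSO and 100% = wells lacking pPAFAH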
# Target sequence (Q13093 whole entry, looked up): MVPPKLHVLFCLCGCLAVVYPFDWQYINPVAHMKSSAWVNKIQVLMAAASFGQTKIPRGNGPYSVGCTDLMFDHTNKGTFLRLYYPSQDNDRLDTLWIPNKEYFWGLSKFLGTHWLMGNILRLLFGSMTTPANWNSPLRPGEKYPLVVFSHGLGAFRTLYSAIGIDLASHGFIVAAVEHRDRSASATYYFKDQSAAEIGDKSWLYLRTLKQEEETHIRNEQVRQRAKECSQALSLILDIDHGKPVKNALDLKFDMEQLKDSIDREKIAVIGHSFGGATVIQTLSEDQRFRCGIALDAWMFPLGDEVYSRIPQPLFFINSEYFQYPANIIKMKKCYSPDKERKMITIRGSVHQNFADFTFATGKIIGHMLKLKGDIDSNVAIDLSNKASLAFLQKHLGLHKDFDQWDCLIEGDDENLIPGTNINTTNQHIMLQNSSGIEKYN
# * marks the source's active call; other numbers are inactive results; . = no result shown. Most compounds without a hit are left out; they make up all but 2.9% or so of the library.
SMILES,PAFAH1B2 inh,PME-1 inh,PAFAH2 FP inh,Fam108B inh,PAFAH1B3 inh,pPAFAH inh
Cc1cc(C)c(NC(=O)COC(=O)Cc2cccs2)c(C)c1,0.9,-1.0,3.0,1.0,9.6,25.7*
N#CCSc1nc2c(cc1C#N)CCCCCC2,13.9,44.1*,-3.9,-1.8,5.3,0.4
O=C(c1ccc(CS(=O)Cc2ccc(Cl)cc2)o1)N1CCN(c2ccccc2F)CC1 (stereo not drawn),7.4,-4.5,12.8,-0.4,8.4,23.8
NS(=O)(=O)c1ccc(CCNc2ncnc3c2c(-c2ccccc2)cn3-c2ccc(F)cc2)cc1,1.5,-5.5,10.3,-7.4,4.0,26.8*
COc1ccccc1C(=O)NCC(=O)OCc1csc(-c2ccccc2)n1,5.8,-1.0,-8.7,-8.3,0.0,-2.5
Nc1ccc(CSc2ccccc2)cc1,31.6*,.,8.7,.,7.4,.
CCN1C(=O)CC(SC2CC(=O)N(CC)C2=O)C1=O (stereo not drawn),1.0,.,1.1,.,11.4,.
O=c1cc(SCc2ccc(Cl)cc2Cl)nc[nH]1,24.8*,.,3.2,.,5.6,.
CCN(CC)S(=O)(=O)c1cccc(N=Nc2sc(N)nc2C)c1,-2.3,9.2,12.9,6.5,3.5,25.6*
CC(C)(C)c1ccc(C(=O)/C=C2\NC(=O)CS2)cc1,6.6,2.9,12.4,4.8,-2.4,10.1
Cc1oc2ccc(NS(=O)(=O)c3ccccc3)cc2c1C(=O)Nc1ccccc1,7.9,-2.2,1.4,-1.8,2.8,32.7*
C[C@H](CO)N1C[C@H](C)[C@@H](CN(C)C(=O)Nc2ccc(C(F)(F)F)cc2)Oc2c(NC(=O)Nc3ccc(C(F)(F)F)cc3)cccc2C1=O,50.5*,.,-50.8,.,-40.7,-14.6
O=C(COC(=O)/C=C/c1ccccc1)NCCNC(=O)COC(=O)/C=C/c1ccccc1,1.5,5.2,-1.3,-0.9,2.5,-7.8
CCOc1cccc(CNc2ccc(O)cc2)c1OCc1ccc(Cl)cc1,3.0,22.2,7.6,16.7,7.9,32.6*
Cc1n[nH]c(=S)n1/N=C/c1ccc(OCc2ccc(Cl)cc2)cc1,28.2*,6.9,9.5,2.2,5.8,4.6
Cc1ccc(S(=O)(=O)N2CCC(=O)N(C(COCc3cccc(C)c3)Cc3ccccc3)CC2)cc1 (stereo not drawn),12.6,1.9,3.6,1.0,4.3,1.6
CC(C)(C)C1CCC(=O)C(C2(O)C(=O)Nc3ccccc32)C1 (stereo not drawn),27.1*,6.2,0.3,3.3,10.2,5.4
COC(=O)Nc1ccc(S(=O)(=O)N2CCC(C)CC2)cc1,25.5*,0.9,9.1,0.8,-5.0,-6.1
C/C(=N\NC(=O)c1cccc(N/N=C(\C)c2cc(O)ccc2O)c1)c1cc(O)ccc1O,8.6,3.7,9.1,30.2*,16.5,31.6*
CCOc1ccc(NC(=O)CSc2nc3ccsc3c(=O)n2CCC(=O)O)cc1,-5.4,-6.2,3.7,0.1,8.4,4.0
CCC1(c2ccccc2)NC(=O)N(CC(=O)Nc2cc(S(=O)(=O)N3CCCCC3)ccc2OC(C)C)C1=O (stereo not drawn),0.3,18.1,4.4,-0.6,6.8,5.2
Cc1ccc(/C=C2\SC(=S)N(CCCC(=O)Nc3ccc(O)cc3)C2=O)cc1,2.3,5.5,-4.8,9.3,2.2,1.0
CCN(CC)c1ccc(/C=N/N(c2ccccc2)c2ccccc2)c(O)c1,0.4,-4.7,-1.6,-1.3,2.2,9.7
COc1ccc(NS(=O)(=O)c2csc(C(N)=O)c2)cc1,6.2,-1.1,-2.6,-2.9,2.8,6.7
COc1ccc(CNC(=O)Cc2c(C(=O)O)[nH]c3ccccc23)cc1,25.4*,-2.3,4.9,-7.3,11.8,-3.3
SMILES,PAFAH1B2 inh,PME-1 inh,PAFAH2 FP inh,Fam108B inh,PAFAH1B3 inh,pPAFAH inh
CC1CCN(S(=O)(=O)c2ccc(NC(=O)[C@@H]3CCCC[C@@H]3C(=O)O)cc2)CC1,47.8*,-1.3,3.7,5.5,0.7,1.3
O=C(COC(=O)c1ccccn1)NCc1ccccc1Cl,6.3,-3.0,-2.1,0.9,-13.8,0.2
C1CCCCCC2(CCCCC1)OCC(CN1CCOCC1)O2 (stereo not drawn),26.5*,0.3,9.5,-4.3,6.4,4.2
CCN(CC(=O)Nc1c(F)cccc1F)C(=O)Cc1csc(-c2ccc(OC)c(OC)c2)n1,0.7,-3.8,-0.6,-3.2,1.9,-3.2
Cn1c(-c2ccccc2)cc(=O)c2ccccc21,0.6,5.5,-1.4,-3.6,-8.1,3.0
COC(=O)c1ccccc1S(=O)(=O)NNC(=O)C12CC3CC(CC(C3)C1)C2,24.2*,.,79.6*,.,10.9,6.0
Cc1ccc(N(O)C(=O)OCCNC(=O)Nc2ccccc2)cc1,14.7,4.8,-4.4,1.6,3.4,0.5
O=C(Nc1ccsc1C(=O)N1CCCCCC1)c1ccccc1,0.8,-1.8,-1.3,-3.2,2.4,1.7
COc1cccc(OCC(=O)N(Cc2nc(-c3ccc(Cl)cc3)no2)C(C)C)c1,-1.6,-2.3,-7.1,-1.1,8.0,26.2*
O=C(CSc1ccccn1)Nc1ccc(F)c([N+](=O)[O-])c1,-2.2,1.1,-3.0,6.2,5.7,3.4
CCC(C)[C@H]1CNC(=S)N1CCc1cc(C(F)(F)F)cc(C(F)(F)F)c1 (stereo partly drawn),3.2,7.6,-4.8,5.5,18.9,27.1*
CC(C)(C)c1ccc(C2/C(=C(\O)c3ccc4c(c3)OCCO4)C(=O)C(=O)N2CCCN2CCOCC2)cc1 (stereo not drawn),2.5,0.9,10.9,0.2,-2.5,9.7
O=C(CC1SC(=O)N(c2ccccc2)C1=O)Nc1cccc2ccccc12 (stereo not drawn),-0.5,-0.3,1.6,-1.4,1.7,25.3*
COc1cc(OC)c(OC)cc1/C=N/NC(=O)c1cc(-c2cccn2C)n[nH]1,7.4,2.5,6.0,4.3,3.4,7.5
Cc1cccc(N2C(S)=C(C#N)C(=O)NC2c2cccs2)c1 (stereo not drawn),29.9*,7.0,3.0,4.1,6.6,2.2
CC1C/C(=N/N=C2/NC(=O)CS2)CC(C)(C)C1 (stereo not drawn),75.8*,-2.1,-5.1,3.6,-3.6,3.5
C/C(=N\NC(=O)c1cccc([N+](=O)[O-])c1)c1cccc(NC(=O)C2CC2)c1,8.0,2.5,-7.9,0.3,0.3,7.8
CCOC(=O)c1sc2cc([N+](=O)[O-])cc(SCC(=O)OC)c2c1N,-2.1,8.4,3.9,7.5,4.6,25.4*
CC(C)CN(C(=O)c1ccc(N2CCCC2=O)cc1)c1c(N)n(Cc2ccccc2)c(=O)[nH]c1=O,2.1,4.1,4.7,.,11.5,-4.1
Cc1cc(C(=O)OCC(=O)NCCc2ccccc2)c(C)o1,5.5,-0.2,12.1,-2.4,5.5,8.4
COc1ccc(N(C)S(=O)(=O)c2cccc3cccnc23)c(OC)c1,0.3,4.8,-0.5,-0.4,12.6,-6.6
